Laboratory results as given in PubChem BioAssay (NCI).
This is part of a sample that, as a whole, favours compounds with a hit. Of some 83,000 tested, about 20% had one in any assay.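 Values shown are percent growth following 48 h exposure of cells in 96-well plates to a single concentration of compound; below 10 was considered active.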 A number with no mark means an inactive call. Calls of active or inactive are those of the source.

These molecules were tested on OVCAR-3 ovarian (assay: NCI-60 one-dose screen, 48 h (100 = growth as untreated, 0 = no growth, -100 = all killed)). Details: 10 µM unless noted.

Structure (SMILES) | growth
COc1ccc(-c2n[nH]nc2-c2cc3ccccc3s2)cc1O | 16.1%
Cn1cc(-c2csc(-c3c[nH]c4ccc(F)cc34)n2)c2cccnc21 | -2.33% (active)
Nc1c(C(=O)Nc2cccc(Br)c2)sc2nc3c(cc12)C(=O)CCC3 | 5.48% (active)
COc1cc(/C=N/Nc2ncnc3c2c(C)nn3-c2ccc(F)cc2)ccc1O | 75.8%
Nc1ccccc1NC(=O)c1ccc(CN2CCC/C(=C\c3ccccn3)C2=O)cc1 | 27.6%
Cc1ccccc1-c1nc(C(Cl)Cl)nc2cc(-c3ccccc3)nn12 | 28.3%
N#CC1=C(N)Oc2ccc3ccccc3c2C1c1ccccc1 (centres undefined) | 18.4%
Cc1csc(-c2ccc3c(c2)COC3(CCCN(C)C)c2ccc(F)cc2)c1 (centres undefined) | 58.7%
O=C(O)c1cccc2c1Cc1cc([N+](=O)[O-])ccc1-2 | 115%
COc1ccc(C2C(C#N)=C(N)Oc3c2sc2c(F)cccc32)cc1 (centres undefined) | -4.86% (active)
CCCCCCCCNc1cccc2c1C(=O)c1ccccc1C2=O | 92.6%
CC1(C)CC[C@]2(CO)CC[C@]3(C)C(=CC[C@@H]4[C@@]5(C)CC[C@H](NCO)C(C)(C)[C@@H]5CC[C@]43C)[C@@H]2C1 | -66.2% (active)
CNC(=O)c1cc(Oc2ccc3nc(NC(=O)Nc4ccc(Cl)cc4)sc3c2)ccn1 | 48.8%
O=C(c1ccccc1)C(CN1CCOCC1)c1ccccc1 (centres undefined) | -10.7% (active)
NCCn1cc(-c2nc(-c3c[nH]c4ncccc34)cs2)c2ccccc21 | 90.8%
COc1cc(-c2cc(-c3nc4cc(Cl)c(Cl)cc4[nH]3)[nH]n2)cc(OC)c1OC | 52.2%
CC1(n2nnnc2N2CCCN(c3ncccc3N)CC2)CCC1 | 106%
C=CC(=O)N[C@H](Cc1ccc(-c2cc(Cl)cc(Cl)c2)cc1)[C@H](O)[C@@H](O)C(=O)O | 101%
N#CC1=C(N)Oc2c(sc3c(F)cccc23)C1c1ccc(Cl)cc1 (centres undefined) | 6.16% (active)
COc1ccccc1CNc1nc(N)nc2[nH]c3ccc(O)cc3c12 | 44.6%

Structure (SMILES) | growth
CCC(c1ccc(OC)cc1)C(CC)c1ccc(O)c(CN2CCCCC2)c1 (centres undefined) | 73.9%
C/C(=N\Nc1cc(C)c2cc(C)ccc2n1)c1ccccn1 | -40.6% (active)
Cn1cc(-c2csc(-c3c[nH]c4ccccc34)n2)c2cccnc21 | -14.9% (active)
Oc1ccc(Nc2ccccc2)cc1 | 94.2%
Nc1c(C(=O)Nc2cccc(Cl)c2)sc2ncc(Cl)cc12 | 71.4%
C(=C\c1c[nH]c2ccccc12)/c1ccc2ccccc2n1 | 69.3%
COc1ccc(-c2nc3ccccn3c2-c2nc3ccc(Cl)cc3[nH]2)cc1 | 73.9%
CC/C(=N/NC(N)=O)c1ccccc1 | 109%
Cc1ccsc1-c1ccc2c(c1)COC2(CCCN(C)C)c1ccc(F)cc1 (centres undefined) | 67.2%
NS(=O)(=O)c1ccc(CCNC(=O)/C=C/c2ccc(Cl)cc2)cc1 | 105%
Cc1ccc(N(CC(=O)Nc2ccc(S(=O)(=O)N3CCC(N4CCCC4)CC3)cc2)S(=O)(=O)c2ccc(Cl)cc2)cc1 | -22.4% (active)
CC1(C)NCCC[C@]2(C)[C@H]3CC[C@@H]4[C@H]5[C@H](C(=O)/C=C/c6ccccn6)CC[C@]5(CO)CC[C@@]4(C)[C@]3(C)CC[C@@H]12 | 40.9%
Fc1ccc2nc(-c3cc(-c4ccc5c(c4)OCO5)n[nH]3)[nH]c2c1 | 5.87% (active)
O=C(NC(Cc1cn(Cc2ccccc2)cn1)C(=O)O)OCC1c2ccccc2-c2ccccc21 (centres undefined) | 105%
Cc1cc(Cl)nc(N(CCCNc2ccnc3cc(Cl)ccc23)Cc2ccco2)n1 | 35.7%
COc1cc(-c2cc3ncccc3c3nc(OCCN(C)C)c4cccnc4c23)cc(OC)c1OC | -25.6% (active)
O=C1CNCCN1 | 109%
c1ccc2[nH]c(-c3ccc(Nc4nc(N5CCCCC5)nc(N5CCOCC5)n4)cc3)nc2c1 | 10.9%
NC1=NN=C2N(N)C(=O)c3cnn(-c4ccccc4)c3N2c2nc(-c3ccccc3)cc(-c3ccccc3)c21 | 116%
